Assay outcomes from PubChem BioAssay.
A selection: hits, their analogues and other compounds. The true share with any hit is near 19%.
DT40 TDP1 CPT – qHTS for Inhibitors of human tyrosyl-DNA phosphodiesterase 1 (TDP1): qHTS in cells in presence of CPT; actives 12% (n = 420,000); chicken DT40 Tdp1-/-;hTDP1 cells + 20 nM CPT, ATP luminescence, 48 h; AID 686979, 2013; Potency, µM (top dose mostly 46.2 µM), most hits filed as inhibitors; also: nearly all actives have a fitted effect of over 55% in size
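Chicken DT40 Tdp1-/- cells stably complemented with human TDP1 were seeded at 400 cells/well in medium containing 20 nM camptothecin, exposed to pin-transferred compounds, and grown at 37 °C for at least 48 hr. Viability was read as ATP luminescence.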
HT1080NT lethal – qHTS for induction of synthetic lethality in tumor cells producing 2HG: qHTS for the HT-1080-NT fibrosarcoma cell line. HT-1080-NT fibrosarcoma viability, CellTiter-Glo ATP luminescence, 48 h. Potency, µM (titrated, usually from 46.1 µM), hits mostly cytotoxic. actives 1.6% (n = 360,000);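 also: NT is the 2HG producing partner of a matched IDH1 knockdown line; nearly all actives have a fitted effect of over 55% in size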
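Luminescent CellTiter-Glo readout after 48 hours of compound exposure at 37 degrees C defined viability of HT-1080-NT cells. Activity was normalized to DMSO wells and cell-free media wells; concentration-response curves were fitted and assigned curve classes.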
HT1080 IDH1KD tx – qHTS for induction of synthetic lethality in tumor cells producing 2HG: qHTS for the HT-1080-IDH1KD cell line; actives 2% (n = 360,000); AID 686971, 2013; Potency, µM (doses to about 46.1 µM), most hits filed as cytotoxic; HT-1080 IDH1 knockdown viability, ATP luminescence, 48 h
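% activity derives from luminescence (CellTiter-Glo), normalised to DMSO and no-cell wells. HT-1080-IDH1KD cells, 750/well, had 48 h compound exposure at 37 °C.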
IL-1B inflam inh – qHTS for Inhibitors of Inflammasome Signaling: IL-1-beta AlphaLISA Primary Screen; THP-1 LPS/ATP IL-1B secretion, AlphaLISA, 16 h; active compounds read low; activity change, % at 57.5 µM; actives 4.7% (n = 360,000); in the data active = activity change below about -50%; inconclusive = mostly about -30% to -49%
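Secreted IL-1B measured by AlphaLISA bead assay after 16 h compound exposure of THP-1 cells; compounds (final up to 57.5 uM) added 1 h before LPS (250 ng/mL) and ATP (1.25 mM) stimulation; lower signal means less secretion.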
TDP1 cell noCPT – qHTS for Inhibitors of human tyrosyl-DNA phosphodiesterase 1 (TDP1): qHTS in cells in absence of CPT. DT40 Tdp1-/- hTDP1 cells, no CPT, ATP luminescence, 48 h. Potency, µM (top dose mostly 46.2 µM), most hits filed as inhibitors. actives 15% (n = 420,000). AID 686978, 2013; also: nearly all actives have a fitted effect of over 55% in size
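Camptothecin absent (DMSO only). Human TDP1-complemented DT40 knockout cells, 400 cells/well, 37 °C for minimum 48 hr; ATP measured via CellTiter-Glo, 30 min dark incubation, luminescence.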
Large screens that a line does not name were inactive. Unless noted, calls follow the shape of the dose curve; as a rule, active = well fitted curve in the direction sought with a large enough effect; inconclusive = small, poorly fitted or top-dose-only effect, or another doubt; inactive = no such curve, though single readings can be large; an effect the other way counts as inactive or inconclusive.

C=CC1=C(C)C2=CC3=NC(=C(CC(=O)[O-])C4=NC(=C(C)C4=C([O-])[O-])C=c4[n-]c(c(C)c4CC)=CC1=N2)C(CCC(=O)[O-])C3C.[Cu+2].[Na+].[Na+].[Na+] (stereo not drawn)	DT40 TDP1 CPT inconclusive (no result: HT1080NT lethal, HT1080 IDH1KD tx, IL-1B inflam inh)
COC(=O)c1cccnc1N1CCN(c2ccccc2F)CC1	none
O=C1C=C(c2ccc3[nH]ccc3c2)C[C@@H](c2ccc(F)cc2)C1	DT40 TDP1 CPT 12µM, TDP1 cell noCPT inconclusive
CCN1CCN(c2ccc(S(=O)(=O)N3CCCCC3)cc2NC(=O)CCNC(C)=O)CC1	none
O=C1/C(=C/c2cccnc2)SC(=S)N1CC1CCCO1 (stereo not drawn)	IL-1B inflam inh -103, TDP1 cell noCPT inconclusive
Cc1ccc(NC(=O)C2CCN(S(=O)(=O)c3cccc4nsnc34)CC2)cc1F	DT40 TDP1 CPT inconclusive (no result: HT1080NT lethal, HT1080 IDH1KD tx, IL-1B inflam inh)
CCc1nn(CC(=O)N2CCCCC2)c(=O)c2cc3occc3n12	none (no result: HT1080NT lethal, HT1080 IDH1KD tx, IL-1B inflam inh)
O=C1NN(c2ccccc2)C(=O)/C1=C/c1ccc(Sc2ccc(Cl)cc2)o1	DT40 TDP1 CPT inconclusive, TDP1 cell noCPT 20.6µM
COc1ccc(C(=O)Nc2nc(-c3ccc([N+](=O)[O-])cc3)c(-c3ccccc3)s2)cc1	DT40 TDP1 CPT 8.2µM, IL-1B inflam inh inconclusive, TDP1 cell noCPT 7.3µM
CCOc1cccc(Nc2nn(-c3ccc(OC(F)(F)F)cc3)nc2C(C)=O)c1	none (no result: HT1080NT lethal, HT1080 IDH1KD tx, IL-1B inflam inh)
O=C(NC(NC(=S)N1CCOCC1)C(Cl)(Cl)Cl)c1ccc(Cl)cc1 (stereo not drawn)	DT40 TDP1 CPT 3.7µM, HT1080 IDH1KD tx inconclusive, TDP1 cell noCPT 4.1µM
O=C(NCc1ccccc1)C(c1ccc(-c2ccccc2)cc1)N1CCN(c2ccccc2F)CC1 (stereo not drawn)	DT40 TDP1 CPT 18µM, TDP1 cell noCPT inconclusive
O=C1[C@H](Cc2ccccc2)NCC=CC[C@H](c2ccco2)N1Cc1ccccc1	DT40 TDP1 CPT 20.6µM, TDP1 cell noCPT inconclusive
COc1ccc2c(c1)sc(N)[n+]2Cc1cc(C)cc2cccnc12	DT40 TDP1 CPT 4.6µM, HT1080NT lethal inconclusive, HT1080 IDH1KD tx 5.2µM, IL-1B inflam inh -52, TDP1 cell noCPT 2.6µM
CCOC(=O)c1cccc(NC(=O)Cc2ccc(NC(=O)N3CCCCc4ccccc43)cc2)c1	DT40 TDP1 CPT 5.2µM, TDP1 cell noCPT 4.6µM (no result: HT1080NT lethal, HT1080 IDH1KD tx, IL-1B inflam inh)
Cc1noc(C)c1C(=O)N1CCC1(C)C(=O)NS(=O)(=O)Cc1cccc(Cl)c1 (stereo not drawn)	none
CN(C)S(=O)(=O)c1cccc(NC(=O)C2CCCN(C(=O)c3ccc(Cl)cc3)C2)c1 (stereo not drawn)	DT40 TDP1 CPT inconclusive, TDP1 cell noCPT 15µM
COc1ccc(NC(=O)COc2ccc(N(C)S(=O)(=O)c3ccc(Cl)cc3)cc2)cc1	IL-1B inflam inh -51.6, TDP1 cell noCPT inconclusive
CCOC(=O)C1(C)/C(=N/Nc2ccccc2)C(=O)C(=O)N1c1ccccc1 (stereo not drawn)	none
CN(C)/C=N/c1c(C#N)cnn1-c1ncnc2sc(-c3ccccc3)cc12	DT40 TDP1 CPT 21µM, TDP1 cell noCPT 18µM
NC(=O)C(c1ccc(Br)cc1)c1ccc(C(=O)c2ccccc2)cc1 (stereo not drawn)	DT40 TDP1 CPT inconclusive, HT1080NT lethal inconclusive, HT1080 IDH1KD tx inconclusive, IL-1B inflam inh -91, TDP1 cell noCPT 15µM
c1ccc(C2[C@H]3CN(Cc4cccnc4)[C@H](c4ccccc4)C34CC2(c2ccccc2)C4)cc1 (stereo partly drawn)	DT40 TDP1 CPT inconclusive, HT1080NT lethal inconclusive, HT1080 IDH1KD tx inconclusive, TDP1 cell noCPT 15µM
COc1ccc(CCNc2nc(-c3cccnc3)nc3ccccc23)cc1OC	DT40 TDP1 CPT 13µM, HT1080NT lethal inconclusive, HT1080 IDH1KD tx 10µM, IL-1B inflam inh inconclusive, TDP1 cell noCPT 9.2µM
O=C(CCCc1cccs1)N1CCN(S(=O)(=O)c2ccccc2Br)CC1	none
COc1ccc(/C=C/C(=O)NCCN2CCOCC2)cc1OC	DT40 TDP1 CPT inconclusive, TDP1 cell noCPT 20.6µM
O=C(CSc1nnc2c(n1)[nH]c1ccccc12)NCc1ccccc1F	none
O=C(Nc1ccccc1)Nc1ccccc1Br	DT40 TDP1 CPT 15µM, TDP1 cell noCPT inconclusive
COc1cccc(N2C(=O)C(CC(=O)Nc3cccc(F)c3)N(C(C)C)C2=O)c1 (stereo not drawn)	none (no result: HT1080NT lethal, HT1080 IDH1KD tx, IL-1B inflam inh)
COc1ccc(C2C=C(c3ccccc3)Nc3ncnn32)cc1 (stereo not drawn)	DT40 TDP1 CPT 18µM, TDP1 cell noCPT inconclusive
CC(=O)C1=C(O)CC(C)(C)CC1=NCc1nc2ccccc2[nH]1	DT40 TDP1 CPT inconclusive, TDP1 cell noCPT 16.4µM
O=C(Nc1nccs1)c1ccc2c(=O)n3c(nc2c1)CCCCC3	DT40 TDP1 CPT inconclusive, TDP1 cell noCPT 16.4µM
O=S(=O)(Nc1ccc(Br)cc1)c1cccc2cccnc12	TDP1 cell noCPT inconclusive
CCOc1ccccc1NC(=O)c1ccc2c(Cl)c3c(nc2c1)CCCC3	DT40 TDP1 CPT inconclusive, TDP1 cell noCPT 23.1µM (no result: HT1080NT lethal, HT1080 IDH1KD tx, IL-1B inflam inh)
COC(=O)CC1C(=O)NC2CCCCC2N1C(=O)CCl (stereo not drawn)	DT40 TDP1 CPT inconclusive, HT1080NT lethal inconclusive, HT1080 IDH1KD tx inconclusive, IL-1B inflam inh -62, TDP1 cell noCPT 15µM
COc1ccc(Cn2nnc3c(=O)[nH]c(C4CCN(S(=O)(=O)c5ccc(C)cc5)CC4)nc32)cc1	DT40 TDP1 CPT inconclusive, HT1080NT lethal inconclusive, IL-1B inflam inh inconclusive, TDP1 cell noCPT inconclusive
CC1=CC(C)C2COC(c3ccc[n+](C)c3)C1C2C (stereo not drawn)	DT40 TDP1 CPT 8.2µM, TDP1 cell noCPT 8.2µM
CC(C)NC(=O)N1[C@H](c2cccs2)[C@@H](C)C(=O)[C@@H](C)[C@@H]1c1cccs1	DT40 TDP1 CPT 15µM, TDP1 cell noCPT inconclusive (no result: HT1080NT lethal, HT1080 IDH1KD tx, IL-1B inflam inh)
COc1ccc(-n2nc([N+](=O)[O-])c(=NCCC3=CCCCC3)n2O)cc1	DT40 TDP1 CPT 20.6µM, IL-1B inflam inh -55.4, TDP1 cell noCPT inconclusive
O=C(Nc1ccccc1)N1CCN(c2ccc(F)cc2)CC1	DT40 TDP1 CPT inconclusive, IL-1B inflam inh inconclusive, TDP1 cell noCPT inconclusive
COCCCNC(=S)Nc1ccc2nc3n(c(=O)c2c1)CCCCC3	none
CN(C(=O)Cn1cc(S(=O)(=O)Cc2ccccc2Cl)c2ccccc21)c1ccccc1	DT40 TDP1 CPT 20.6µM, TDP1 cell noCPT 20.6µM (no result: HT1080NT lethal, HT1080 IDH1KD tx, IL-1B inflam inh)
CC(C)CNC(=O)C(=O)Nc1c2c(nn1-c1ccccc1)CS(=O)(=O)C2	none (no result: HT1080NT lethal, HT1080 IDH1KD tx, IL-1B inflam inh)
Cc1c(C)n(C)c2ccc(C(=O)NCCc3ccc(Cl)cc3)cc12	DT40 TDP1 CPT 18.4µM, TDP1 cell noCPT inconclusive (no result: HT1080NT lethal, HT1080 IDH1KD tx, IL-1B inflam inh)
